D3 antag – qHTS of D3 Dopamine Receptor Antagonist: qHTS; D(3) dopamine receptor (Homo sapiens), P35462; D3R cells, DiscoveRx beta-arrestin luminescence, antagonist mode; active compounds read low; max response, negative = inhibition, %; 2.5% of 360,000 active; in the data active means max response below about -50%; inconclusive means no clear call, values can overlap the other calls; further: on the % scale 0 is the no-effect control and ±100 the full control effect
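Cells expressing the human receptor were seeded at 1500 cells/well, incubated overnight at 37 degrees C in 5% CO2, then exposed to library compounds with dopamine controls for 90 minutes at 37 degrees C before luminescent detection.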
D1 antagonist – Antagonist of Human D 1 Dopamine Receptor: qHTS. D(1A) dopamine receptor (Homo sapiens), P21728. HEK293 TREx D1 cells, calcium flux, dopamine EC80; active compounds read low. activity change, negative = inhibition, % at 10 µM. 3.2% of 360,000 active; in the data active means activity change below about -30%; further: on the % scale 0 is the no-effect control and ±100 the full control effect
Target sequence (P21728 whole entry, looked up): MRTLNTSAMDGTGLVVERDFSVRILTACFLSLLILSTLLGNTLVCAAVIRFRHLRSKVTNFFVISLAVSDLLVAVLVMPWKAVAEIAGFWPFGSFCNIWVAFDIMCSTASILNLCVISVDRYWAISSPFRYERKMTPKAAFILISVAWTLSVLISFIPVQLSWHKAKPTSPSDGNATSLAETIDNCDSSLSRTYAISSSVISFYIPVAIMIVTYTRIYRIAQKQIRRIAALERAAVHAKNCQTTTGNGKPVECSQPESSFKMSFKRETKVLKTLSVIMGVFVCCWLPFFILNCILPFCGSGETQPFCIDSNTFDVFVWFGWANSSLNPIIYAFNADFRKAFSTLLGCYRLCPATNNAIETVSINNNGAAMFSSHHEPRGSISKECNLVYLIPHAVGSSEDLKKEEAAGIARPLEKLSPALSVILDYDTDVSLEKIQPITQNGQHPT
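Tetracycline-induced HEK293 T-REx cells with force-coupled D1 receptor were loaded with a no-wash calcium dye. Compound was added after a 10 s baseline and read kinetically for 180 s; EC80 dopamine was then added and calcium flux followed another 180 s.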
D1 ag – Allosteric Agonists of the Human D1 Dopamine Receptor: qHTS | D(1A) dopamine receptor (Homo sapiens), P21728 | HEK293 T-REx D1 cells, calcium flux, agonist mode | activation, % at 2 µM | 1% of 360,000 active | AID 504660, 2011; in the data active means activation above about 30%; further: 0% is about no effect
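Agonism was scored from calcium flux recorded over 180 s (1 read/s) after pintool compound addition, following a 10-cycle baseline. Cells were inducible force-coupled HEK293 TREx D1, plated overnight at 30 C and loaded with no-wash calcium dye.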
DRD3 agonist – qHTS of D3 Dopamine Receptor Agonist: qHTS. D3R DiscoveRx beta-arrestin cells, luminescence, 90 min. max activation, %. 0.58% of 410,000 active. D(3) dopamine receptor (Homo sapiens), P35462; in the data active means max activation above about 30%; further: 0% is about no effect
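Agonist mode: compounds and dopamine controls were applied to plated cells for 90 min at 37 degrees C after an overnight attachment at 1500 cells/well. Luminescent read-out followed 30 - 60 minutes at room temperature with DiscoveRx detection reagent.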
D1 PAM – Potentiators of Human D1 Dopamine Receptor: qHTS; D(1A) dopamine receptor (Homo sapiens), P21728; HEK293 TREx D1 cells, calcium flux, dopamine EC20 potentiation; potentiation, % at 10 µM; 0.036% of 360,000 active; AID 504651, 2011; in the data active means potentiation above about 30%; further: 0% is about no effect
* marks the source's active call; other numbers are inactive results; ? = inconclusive; . = no result shown. An excerpt weighted towards active compounds, which were near 6% of everything screened.

SMILES | D3 antag | D1 antagonist | D1 ag | DRD3 agonist | D1 PAM
CC(C)N1C(=O)S/C(=C/c2ccc(Sc3nc4ccccc4[nH]3)o2)C1=O | 6.7 | -13.6 | 9.4 | 8.0 | -2.1
COc1ccc(C2/C(=C(/O)c3ccc(Cl)cc3)C(=O)C(=O)N2CCN2CCOCC2)c(OC)c1 (configuration not stated) | 0.0 | 1.5 | 2.9 | 0.9 | -3.9
Oc1cccc(-c2nc(-c3cccs3)c(-c3cccs3)[nH]2)c1 | . | 9.4 | 0.5 | -7.7 | -2.9
Cn1cccc1/C=N\NC(=O)C1COc2ccccc2O1 (configuration not stated) | 0.7 | -38.3* | 1.0 | -3.9 | -9.5
COc1ccc(CN2CC(=O)N(c3ccc(C)c(C)c3)C2=S)cc1OC | 18.4 | -36.0* | 5.7 | 1.8 | -10.6
CC1(C(=O)Nc2nccs2)Cc2ccccc2C(=O)O1 (configuration not stated) | 9.7 | -10.1 | 2.6 | 0.0 | 1.6
Cc1noc2ncnc(NCCc3ccccc3)c12 | . | -22.5 | 23.0 | 10.6 | -2.0
Cc1ccc(C(=O)Oc2ccccc2N2C(=O)C3CCC(C)CC3C2=O)cc1 (configuration not stated) | 37.1 | -3.7 | 4.8 | 7.7 | 0.0
O=C1O[C@@H](c2ccccc2)C[C@@H](O)[C@H](O)CCCc2ccccc21 | -54.6* | . | . | -13.4 | .
CCC1=Nc2cc(C(=O)NCCN3CCOCC3)ccc2Sc2ccc(C)cc21 | -6.9 | 23.7 | 2.0 | 0.5 | -3.9
COc1c(Br)cc(Br)cc1C(=O)O | -13.4 | 5.2 | -0.2 | 37.1* | 0.3
Cc1ccccc1CNC(=O)c1ccc2[nH]c(C)c(C)c2c1 | . | -28.1 | 2.8 | -10.1 | -5.7
O=C(Nc1ccc(N2CCOCC2)c(Cl)c1)c1ccccc1Cl | -53.5* | 6.5 | 0.8 | 1.5 | -2.9
CN(C)c1ccc(CNC(=O)c2sc3ncccc3c2-n2cccc2)cc1 | . | -4.8 | 1.0 | -14.4 | 0.1
CCOC(=O)N1CCN(C(=O)c2[nH]c(C(F)(F)F)nc2-c2ccccc2)CC1 | 16.1 | . | . | 0.4 | .
Cc1ccc(NC(=O)CCN2CCC(Cc3ccccc3)CC2)cc1 | -53.2* | -17.2 | 7.7 | -17.3 | -1.8
O=C(O)Cc1cccc(-c2cc(CCCCCCc3ccc(O[C@H]4O[C@H](CO)[C@@H](O)[C@H](O)[C@@H]4O)c(-c4cccc(CC(=O)O)c4)c3)ccc2O[C@H]2O[C@H](CO)[C@@H](O)[C@H](O)[C@@H]2O)c1 | . | . | . | -18.3 | .
CCc1ccccc1NC(=O)c1cc(S(=O)(=O)N2CCCC2)cn1C | . | 3.0 | 3.9 | 3.6 | -1.7
CC(C)Oc1ccc(S(=O)(=O)N2CCOCC2)cc1NC(=O)CSC(=S)N1CCCC1 | 10.2 | . | . | 4.6 | .
COc1ccc(-n2cc(CN[C@H]3CCCCNC3=O)c(-c3cccc(F)c3)n2)cc1 | 14.9 | 17.5 | 1.6 | 1.0 | -5.6
COc1ccccc1C(CNC(=O)c1ccc(C)c(S(=O)(=O)N2CCCCC2)c1)N1CCCC1 (configuration not stated) | -17.5 | -44.9* | 1.5 | -18.8 | -9.8
CCC(=O)N1CCCC1(C)C(=O)Nc1ccc2nc(C)ccc2c1 (configuration not stated) | 13.5 | . | . | 10.6 | .
Cc1cc(=O)[nH]c(N2CCN(Cc3ccccc3)CC2)n1 | -6.9 | 4.8 | 1.4 | 1.1 | 0.1
O=C(CCN1C(=O)CSc2ccccc21)Nc1ccc(C(F)(F)F)cc1 | ? | -31.3* | 5.8 | -24.0 | 3.7
Cc1nn(C)c2c1c(C(F)(F)F)cc(=O)n2C(C)C(=O)NCc1ccccc1 (configuration not stated) | . | 13.3 | 2.7 | 1.7 | 2.5
SMILES | D3 antag | D1 antagonist | D1 ag | DRD3 agonist | D1 PAM
Cc1ccc(S(=O)(=O)NCC(=O)N(CC(=O)NCc2ccco2)Cc2ccccc2)cc1 | 13.6 | 16.8 | 2.2 | 12.1 | -4.5
O=C(NC(=S)Nc1ccc(Cl)cc1)c1ccccc1 | 0.6 | -53.2* | 13.4 | 2.1 | -5.4
O=C(c1ccc2c(=O)n3c(nc2c1)CCCCC3)N1CCN(c2ccc(F)cc2)CC1 | 2.8 | -49.9* | 0.8 | 3.8 | -11.4
Cc1ccccc1N1C(=O)c2sc3nc4c(c(=O)n3c2C1=O)CCC4 | -57.2* | 5.0 | 0.7 | -3.1 | 0.6
CCOc1ccc(CCNC(=O)c2ccc3c(=O)[nH]c4c(C(=O)NC(C)C)sc(=S)n4c3c2)cc1 | 27.3 | -29.4 | 2.0 | 3.4 | -5.9
Cc1nc(-c2cc(C#N)c(Sc3cccc(C(F)(F)F)c3)nc2C)cs1 | 13.7 | -55.2* | 30.2* | 2.9 | -1.6
CCOc1ccc(OCCN(C)Cc2ccccc2)cc1 | -83.1* | 0.1 | 0.4 | -3.9 | 0.0
O=c1ccn([C@@H]2O[C@H](CNCC3=Cc4cc(O)ccc4OC3)[C@@H](O)[C@H]2O)c(=O)[nH]1 | 46.9 | . | . | 55.1* | .
COc1ccc(/C=N/n2cc(-c3ccc(OC)cc3)nc2N)cc1 | -18.8 | -38.2* | -1.5 | -9.4 | 1.6
Cc1ccccc1C(=O)n1nc(-c2ccco2)nc1NCc1ccc(Cl)cc1 | . | 3.3 | 1.5 | 11.9 | 1.0
O=S1(=O)CCO[C@H]2Cc3ccccc3[C@H]2N1Cc1ccc(Cl)cc1 | -7.2 | 6.1 | 4.2 | 53.7* | 6.2
COC(=O)CN(c1cc(C(F)(F)F)ccc1Cl)S(C)(=O)=O | -15.8 | -39.1* | 3.7 | 3.7 | -5.7
CC(C)n1nnnc1C1c2ccccc2C(=O)N1Cc1ccccc1 (configuration not stated) | -2.0 | . | . | 3.7 | .
O=C1C=C(c2ccccc2)C(=O)N1Nc1ccccc1 | ? | -9.8 | 4.1 | 3.8 | -7.9
Cc1ccc(NC(=S)NC2CCSc3ccccc32)cc1 (configuration not stated) | ? | -38.4* | 22.8 | -6.8 | -6.2
CCOc1ccc(NC(=O)CN(C)C(=O)c2ccc(N3CCCCC3)c([N+](=O)[O-])c2)cc1OCC | 7.7 | -13.3 | 3.0 | -0.3 | -8.9
CCc1nc2ccc(C(=O)NC3CCN(Cc4ccccc4)CC3)cn2c1N(C)Cc1cccs1 | -77.2* | . | . | -29.4 | .
Cc1ccccc1C(=O)c1cccn1CC(=O)NCCCN1CCc2ccccc2C1 | -50.8* | -10.6 | 16.4 | -10.1 | .
CCC(CO)Oc1cc(NCc2ccc(Cl)cc2Cl)c2ncn(C(C)C)c2c1 (configuration not stated) | 2.8 | . | . | -1.3 | .
COc1ccc(/C=C(\NC(=O)c2ccccc2)C(=O)NCc2ccco2)cc1 | 5.8 | -30.7* | 1.9 | 5.4 | -2.5
N#Cc1nc(-c2cccc3ccccc23)oc1NCC#CCOC(=O)c1cccs1 | . | -4.1 | 5.8 | . | -1.9
COc1ccc(C(=O)c2c(N)c(C(=O)Nc3cccc(OC)c3)c3ccccn23)cc1 | . | 4.3 | -0.6 | -3.1 | -1.9

Screens as filed in PubChem.
